# Experimental data published in PubChem BioAssay (Tox21).
# Results filed as inconclusive are left out. Entries that show only a call come without a potency. Where a structure was tested more than once in an assay, its records may differ in their call. Calls of active or inactive are those of the source. Unless noted, calls follow the shape of the dose curve; as a rule, active = well fitted curve in the direction sought with a large enough effect in the repeat runs; inconclusive = weak or mixed curves; inactive = no such curve, though single readings can be large; an effect the other way counts as inactive or inconclusive.
# Key:
# [1] = qHTS assay to identify aromatase inhibitors - cell viability counter screen (AID 743084);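 also: cells stimulated with testosterone during compound exposure; nearly all actives have a fitted effect of over 55% in size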
# [2] = target: Aryl hydrocarbon receptor (Homo sapiens) (UniProt P35869); assay: qHTS assay to identify small molecule that activate the aryl hydrocarbon receptor (AhR) signaling pathway (AID 743085); also: nearly all actives have a fitted effect of over 15% in size; also: potency is read from the fitted curve at half-maximal effect;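 as to activation: HG2L7.5c1 human HepG2 liver cells with stably integrated DRE-driven firefly reporter; series mostly up to about 70 µM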
# In short: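 Luminescence (ONE-Glo) from a dioxin-responsive-element luciferase reporter in HG2L7.5c1 HepG2 cells after 24 hr compound exposure at 37C; viability measured by CellTiter-Fluor fluorescence beforehand.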
# [3] = qHTS assay to identify small molecule that activate the aryl hydrocarbon receptor (AhR) signaling pathway - cell viability counter screen (AID 743086);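 also: HepG2 liver cells carrying the AhR DRE luciferase reporter; series mostly up to about 70 µM; nearly all actives have a fitted effect of over 45% in size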
# In short: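 HepG2-AhR-luc (HG2L7.5c1) cells, 4000/well, treated 24 h at 37 C with compound; viability measured as CellTiter-Fluor fluorescence after 30 min in the same wells as the luciferase read.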
# [4] = target: Peroxisome proliferator-activated receptor gamma (Homo sapiens) (UniProt P37231); assay: qHTS assay to identify small molecule agonists of the peroxisome proliferator-activated receptor gamma (PPARg) signaling pathway (AID 743094; active = well fitted activation curve with a large enough effect in the signal ratio in the repeat runs, not every such curve was filed as active; the % refers to the signal ratio)
# In short: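 Quantitative HTS agonist mode: stable HEK293H line with UAS-beta-lactamase reporter under PPARg control, 17 h compound exposure at 37C, fluorescence after 1 h FRET substrate loading at room temperature.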
# [5] = target: Peroxisome proliferator-activated receptor gamma (Homo sapiens) (UniProt P37231); assay: qHTS assay to identify small molecule antagonists of the peroxisome proliferator-activated receptor gamma (PPARg) signaling pathway (AID 743191; calls by dose curve; also: series mostly up to about 63 µM; nearly all actives have a fitted effect of over 30% in size)
# In short: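 GeneBLAzer PPARg UAS-bla HEK293H cells, 5 h post-plating, exposed to compounds 17 h at 37C. LiveBLAzer B/G FRET substrate added for 1 h at room temperature; beta-lactamase reporter read by fluorescence intensity.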
# [6] = qHTS assay to identify small molecule antagonists of the peroxisome proliferator-activated receptor gamma (PPARg) signaling pathway - cell viability counter screen (AID 743194); also: nearly all actives have a fitted effect of over 55% in size
# In short: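 Cytotoxicity counter screen in PPARg-bla HEK293H cells, same wells as reporter assay. Compounds plus 50 nM rosiglitazone (final) for 17 h at 37 C, then viability read by CellTiter-Glo luminescence.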
# [7] = qHTS assay for small molecule agonists of the antioxidant response element (ARE) signaling pathway (AID 743202; active = well fitted activation curve with a large enough effect in the signal ratio in the repeat runs, not every such curve was filed as active; the % refers to the signal ratio)
# In short: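 Agonist mode reporter screen: HepG2 cells with ARE-controlled beta-lactamase are incubated with test compounds for 16 h at 37 C, and beta-lactamase activity is measured as fluorescence of cleaved B/G FRET substrate.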
# [8] = qHTS assay for small molecule agonists of the antioxidant response element (ARE) signaling pathway - cell viability counter screen (AID 743203; calls by dose curve; also: nearly all actives have a fitted effect of over 55% in size)
# In short: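 Seeded at 2,000 cells/well, ARE-bla HepG2 cells were incubated 5 hrs before compound addition. After 16 hrs of treatment at 37C with 5% CO2, CellTiter-Glo reagent was added and luminescence read 30 min later.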
# [9] = qHTS assay for small molecule activators of the heat shock response signaling pathway - cell viability counter screen (AID 743209); also: nearly all actives have a fitted effect of over 50% in size
# In short: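 First, HSE-bla HeLa cells were seeded at 1500 cells/well and kept overnight at 37 C. Next, compounds were pinned in and incubated 5 h. After the FRET substrate step, CellTiter-Glo was added and luminescence read 30 min later.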
# [10] = qHTS assay for small molecule activators of the heat shock response signaling pathway (AID 743210; active = well fitted activation curve with a large enough effect in the signal ratio in the repeat runs, with a control signal flat, not every such curve was filed as active; the % refers to the signal ratio;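 also: HeLa cells with beta-lactamase reporter driven by heat shock elements; series mostly up to about 63 µM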)
# In short: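 Quantitative high-throughput format using an engineered HeLa line in which heat shock response elements drive beta-lactamase; after 5 h with compound, cells received a B/G FRET substrate and fluorescence was read.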
# [11] = qHTS assay to identify small molecule agonists of the peroxisome proliferator-activated receptor delta (PPARd) signaling pathway - cell viability counter screen (AID 743211); also: nearly all actives have a fitted effect of over 55% in size
# In short: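 Viability was measured as CellTiter-Glo luminescence (30 min, room temperature) in the same wells as the beta-lactamase readout. GeneBLAzer PPARd UAS-bla HEK293H cells received compound after 5 h plating and were incubated 17 h at 37 C.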
# [12] = target: Peroxisome proliferator-activated receptor delta (Homo sapiens) (UniProt Q03181); assay: qHTS assay to identify small molecule agonists of the peroxisome proliferator-activated receptor delta (PPARd) signaling pathway (AID 743212; calls by dose curve)
# In short: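 Quantitative high-throughput agonist screen in a HEK293H beta-lactamase reporter line under UAS control. Compounds in DMSO, at 37 C. Fluorescence read after 2 h with FRET substrate at room temperature.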
# [13] = qHTS assay to identify small molecule antagonists of the peroxisome proliferator-activated receptor delta (PPARd) signaling pathway - cell viability counter screen (AID 743213); also: nearly all actives have a fitted effect of over 50% in size
# In short: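 PPARd-bla HEK293H cells (3000/well) got compound plus 300 nM L165041 agonist for 17 h at 37 C. Viability in the same wells came from CellTiter-Glo luminescence after 30 min at room temperature.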
# [14] = target: Peroxisome proliferator-activated receptor delta (Homo sapiens) (UniProt Q03181); assay: qHTS assay to identify small molecule antagonists of the peroxisome proliferator-activated receptor delta (PPARd) signaling pathway (AID 743215; active = well fitted inhibition curve with a large enough effect in the signal ratio in the repeat runs, not every such curve was filed as active; the % refers to the signal ratio;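 also: cells stimulated with agonist L165041 at 300 nM final during compound exposure; series mostly up to about 62 µM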)
# In short: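 Inhibition of L165041-driven (300 nM final) PPARd signaling is scored in HEK293H UAS-bla cells. Exposure lasts 17 h at 37 C; beta-lactamase activity is then read by FRET substrate fluorescence after 2 h at room temperature.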
# [15] = target: Bile acid receptor (Homo sapiens) (UniProt Q96RI1); assay: qHTS assay to identify small molecule antagonists of the farnesoid-X-receptor (FXR) signaling pathway (AID 743217; active = well fitted inhibition curve with a large enough effect in the signal ratio in the repeat runs, not every such curve was filed as active; the % refers to the signal ratio)
# In short: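 Antagonist mode against 50 uM (final) chenodeoxycholic acid stimulation in FXR-bla HEK 293T cells, 16 h at 37 °C. Inhibition detected as reduced beta-lactamase activity via LiveBLAzer B/G FRET fluorescence after 2 h at room temperature.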
# [16] = target: Bile acid receptor (Homo sapiens) (UniProt Q96RI1); assay: qHTS assay to identify small molecule agonists of the farnesoid-X-receptor (FXR) signaling pathway (AID 743220; active = well fitted activation curve with a large enough effect in the signal ratio in the repeat runs, not every such curve was filed as active; the % refers to the signal ratio)
# In short: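 Beta-lactamase reporter under UAS control in GeneBLAzer FXR HEK 293T cells (5000/well) measured with LiveBLAzer FRET substrate after 2 h at room temperature. Compound exposure lasted 16 h at 37C.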
# [17] = qHTS assay to identify small molecule antagonists of the farnesoid-X-receptor (FXR) signaling pathway - cell viability counter screen (AID 743221; active = well fitted cell-killing curve with a large enough effect in the repeat runs, not every such curve was filed as active; also: nearly all actives have a fitted effect of over 50% in size)
# In short: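 Cytotoxicity counter screen run in the FXR-bla reporter wells: HEK 293T cells exposed to compound with 50 uM (final) chenodeoxycholic acid for 16 h, 37 C, then viability measured by CellTiter-Glo luminescence after 30 min, room temperature.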
# [18] = target: Vitamin D3 receptor (Homo sapiens) (UniProt P11473); assay: qHTS assay to identify small molecule agonists of the vitamin D receptor (VDR) signaling pathway (AID 743222; calls by dose curve)
# In short: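 Quantitative HTS agonist-mode screen: compounds in DMSO were pin-transferred onto VDR-bla cells and incubated 16 h at 37C, 5% CO2. Reporter activity was detected with LiveBLAzer B/G FRET substrate after 2 h at room temperature.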
# [19] = target: Vitamin D3 receptor (Homo sapiens) (UniProt P11473); assay: qHTS assay to identify small molecule antagonists of the vitamin D receptor (VDR) signaling pathway (AID 743223; active = well fitted inhibition curve with a large enough effect in the signal ratio in the repeat runs, not every such curve was filed as active; the % refers to the signal ratio)
# In short: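 Antagonist mode: compound added to VDR-bla cells alongside agonist 1alpha,25-dihydroxyvitamin D3 (3 nM final), incubation 16 h at 37C. Read-out is LiveBLAzer FRET fluorescence, 2 h at room temperature.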
# [20] = qHTS assay to identify small molecule agonists of the farnesoid-X-receptor (FXR) signaling pathway - cell viability counter screen (AID 743218); also: nearly all actives have a fitted effect of over 45% in size
# In short: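 Cytotoxicity counter-screen run in parallel, same wells: FXR-UAS-bla HEK 293T cells dosed 16 h at 37 C, viability read by CellTiter-Glo luminescence after 30 min at room temperature.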
# Sequence of Peroxisome proliferator-activated receptor delta (Homo sapiens) (Q03181 whole entry, looked up): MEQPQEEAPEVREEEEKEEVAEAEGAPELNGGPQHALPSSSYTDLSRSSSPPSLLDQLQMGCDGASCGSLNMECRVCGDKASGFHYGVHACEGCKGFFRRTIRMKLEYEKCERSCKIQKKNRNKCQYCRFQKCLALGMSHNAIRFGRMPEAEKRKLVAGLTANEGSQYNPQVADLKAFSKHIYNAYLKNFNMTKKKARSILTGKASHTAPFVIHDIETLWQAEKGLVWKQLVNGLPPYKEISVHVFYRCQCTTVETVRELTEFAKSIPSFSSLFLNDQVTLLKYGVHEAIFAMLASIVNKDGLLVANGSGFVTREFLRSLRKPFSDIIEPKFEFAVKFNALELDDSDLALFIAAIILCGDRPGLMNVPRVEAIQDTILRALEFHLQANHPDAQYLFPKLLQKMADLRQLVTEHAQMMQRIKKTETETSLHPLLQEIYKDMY
# Sequence of Bile acid receptor (Homo sapiens) (Q96RI1 whole entry, looked up): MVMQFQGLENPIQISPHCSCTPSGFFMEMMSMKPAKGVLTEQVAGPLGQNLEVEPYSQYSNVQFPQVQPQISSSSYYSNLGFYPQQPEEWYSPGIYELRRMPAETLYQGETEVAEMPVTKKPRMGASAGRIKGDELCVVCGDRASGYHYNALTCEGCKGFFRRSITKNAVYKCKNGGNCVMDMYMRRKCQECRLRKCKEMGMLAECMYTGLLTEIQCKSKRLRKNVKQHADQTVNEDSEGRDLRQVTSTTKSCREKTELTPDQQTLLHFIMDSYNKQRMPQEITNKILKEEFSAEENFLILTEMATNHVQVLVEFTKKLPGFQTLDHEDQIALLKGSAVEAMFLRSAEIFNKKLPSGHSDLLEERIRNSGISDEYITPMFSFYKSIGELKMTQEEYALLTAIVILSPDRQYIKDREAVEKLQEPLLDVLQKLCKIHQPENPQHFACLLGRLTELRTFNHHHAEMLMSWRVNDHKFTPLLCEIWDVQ
# Sequence of Vitamin D3 receptor (Homo sapiens) (P11473 whole entry, looked up): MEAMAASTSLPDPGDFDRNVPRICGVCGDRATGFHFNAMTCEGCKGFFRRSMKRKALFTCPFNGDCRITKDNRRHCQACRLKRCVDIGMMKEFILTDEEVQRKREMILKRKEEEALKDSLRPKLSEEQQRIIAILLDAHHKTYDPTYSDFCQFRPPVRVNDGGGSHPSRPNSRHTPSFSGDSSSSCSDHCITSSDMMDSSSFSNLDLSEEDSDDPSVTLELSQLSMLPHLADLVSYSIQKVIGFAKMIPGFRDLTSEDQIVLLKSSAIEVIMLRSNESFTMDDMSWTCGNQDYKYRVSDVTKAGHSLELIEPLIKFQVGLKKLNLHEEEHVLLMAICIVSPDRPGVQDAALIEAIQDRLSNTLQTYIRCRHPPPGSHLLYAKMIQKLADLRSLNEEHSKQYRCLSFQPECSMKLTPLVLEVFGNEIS
# Sequence of Aryl hydrocarbon receptor (Homo sapiens) (P35869 whole entry, looked up): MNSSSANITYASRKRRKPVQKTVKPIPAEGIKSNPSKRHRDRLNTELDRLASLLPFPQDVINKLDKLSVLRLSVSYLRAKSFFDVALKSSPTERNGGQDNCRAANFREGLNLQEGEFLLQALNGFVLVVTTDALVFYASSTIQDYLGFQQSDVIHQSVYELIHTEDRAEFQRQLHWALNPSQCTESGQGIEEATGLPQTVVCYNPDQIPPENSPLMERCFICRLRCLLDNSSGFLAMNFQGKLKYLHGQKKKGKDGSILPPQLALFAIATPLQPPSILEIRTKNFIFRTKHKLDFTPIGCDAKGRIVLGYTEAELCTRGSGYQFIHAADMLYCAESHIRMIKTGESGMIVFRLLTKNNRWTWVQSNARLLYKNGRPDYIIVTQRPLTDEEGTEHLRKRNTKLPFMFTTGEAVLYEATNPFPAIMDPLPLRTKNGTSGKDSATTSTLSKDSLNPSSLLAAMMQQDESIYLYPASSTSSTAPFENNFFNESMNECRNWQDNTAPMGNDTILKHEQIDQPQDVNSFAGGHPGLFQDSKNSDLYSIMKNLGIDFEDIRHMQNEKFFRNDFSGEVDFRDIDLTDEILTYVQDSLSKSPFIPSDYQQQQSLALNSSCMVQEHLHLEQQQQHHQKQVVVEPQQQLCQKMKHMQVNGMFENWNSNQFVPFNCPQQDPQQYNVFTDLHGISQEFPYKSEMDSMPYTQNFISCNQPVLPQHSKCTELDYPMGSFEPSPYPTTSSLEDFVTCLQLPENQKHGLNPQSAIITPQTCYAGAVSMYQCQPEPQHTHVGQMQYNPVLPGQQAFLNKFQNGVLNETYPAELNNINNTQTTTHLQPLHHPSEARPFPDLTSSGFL
# Sequence of Peroxisome proliferator-activated receptor gamma (Homo sapiens) (P37231 whole entry, looked up): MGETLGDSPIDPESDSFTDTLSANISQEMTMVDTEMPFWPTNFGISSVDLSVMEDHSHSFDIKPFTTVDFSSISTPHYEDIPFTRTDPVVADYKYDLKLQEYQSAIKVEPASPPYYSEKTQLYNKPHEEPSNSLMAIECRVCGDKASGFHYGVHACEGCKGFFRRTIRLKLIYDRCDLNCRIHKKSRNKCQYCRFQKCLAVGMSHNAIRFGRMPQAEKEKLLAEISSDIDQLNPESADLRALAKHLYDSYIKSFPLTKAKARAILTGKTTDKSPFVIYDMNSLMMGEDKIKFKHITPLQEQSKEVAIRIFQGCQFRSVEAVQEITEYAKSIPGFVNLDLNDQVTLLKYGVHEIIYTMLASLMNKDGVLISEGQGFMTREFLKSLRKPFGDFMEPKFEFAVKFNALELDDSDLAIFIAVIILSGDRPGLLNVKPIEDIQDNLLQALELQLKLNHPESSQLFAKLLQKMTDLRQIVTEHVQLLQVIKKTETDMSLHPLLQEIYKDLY
SMILES,Potency [1],Potency [2],Potency [3],Potency [4],Potency [5],Potency [6],Potency [7],Potency [8],Potency [9],Potency [10],Potency [11],Potency [12],Potency [13],Potency [14],Potency [15],Potency [16],Potency [17],Potency [18],outcome [19],Potency [20]
O=C1C(O)=C(O)C(=O)C(O)=C1O,inactive,inactive,inactive,inactive,inactive,inactive,inactive,inactive,inactive,inactive,inactive,inactive,inactive,inactive,inactive,inactive,inactive,inactive,inactive,
CCOC(=O)C1=C[C@]2(CC)CCCN3CCc4c(n1c1ccccc41)[C@@H]32,inactive,11.9 µM (active) and inactive,inactive,inactive,inactive,inactive,inactive,inactive,inactive,,,,,,,,,inactive,,
OC(C#CCN1CCCC1)(c1ccccc1)c1ccccc1,inactive,inactive,inactive,inactive,inactive,inactive,inactive,inactive,inactive,inactive,inactive,,inactive,inactive,inactive,,inactive,,,
Cc1c(N)cccc1[N+](=O)[O-],inactive,inactive,inactive,inactive,inactive,inactive,inactive,inactive,inactive,inactive,inactive,inactive,inactive,,,,,,,
COc1ccc(C(=O)N2CCN(CC(=O)N3CCOCC3)CC2)cc1,inactive,inactive,inactive,inactive,inactive,inactive,inactive,inactive,,inactive,inactive,,inactive,,,,,,inactive,inactive
CN(C)CCN(Cc1ccccc1)c1ccccn1,inactive,inactive,inactive,inactive,inactive,inactive,inactive,inactive,inactive,inactive,,inactive,inactive,inactive,,,inactive,inactive,inactive,
CCCCCCCCCCCc1ccccc1,inactive,inactive,inactive,inactive,inactive,inactive,inactive,inactive,inactive,inactive,inactive,inactive,inactive,inactive,inactive,inactive,inactive,,inactive,
C[N+](C)(C)CCOC(=O)CCC(=O)OCC[N+](C)(C)C,inactive,inactive,inactive,inactive,inactive,inactive,inactive,inactive,inactive,inactive,,,,,,,inactive,,,
CN(C)c1ccc(CCO)cc1,inactive,inactive,inactive,inactive,inactive,inactive,inactive,,inactive,inactive,inactive,inactive,inactive,inactive,,,inactive,,inactive,inactive
CCN(CC)CCOC(=O)C(Cc1cccc2ccccc12)CC1CCCO1 (configuration not stated),inactive,inactive,inactive,inactive,inactive,inactive,inactive,inactive,inactive,inactive,inactive,,inactive,,,,inactive,inactive,inactive,inactive
CCn1cc(C(=O)O)c(=O)c2cnc(N3CCNCC3)nc21,inactive,inactive,inactive,inactive,inactive,inactive,inactive,inactive,inactive,inactive,inactive,,inactive,,inactive,inactive,inactive,,,inactive
CC(C)(CO)[N+](=O)[O-],inactive,inactive,inactive,inactive,inactive,inactive,inactive,inactive,inactive,inactive,,,inactive,,,,inactive,,,inactive
O=C(O)CC(=O)C(=O)O,inactive,inactive,inactive,inactive,inactive,inactive,inactive,inactive,inactive,inactive,inactive,,inactive,,inactive,inactive,inactive,inactive,inactive,
C=C(C)C(=O)OCC,inactive,inactive,inactive,inactive,inactive,inactive,inactive,,inactive,inactive,inactive,inactive,,inactive,inactive,inactive,inactive,,inactive,inactive
Cc1cc(C(=O)O)ccc1[N+](=O)[O-],inactive,inactive,inactive,inactive,inactive,inactive,inactive,inactive,inactive,inactive,inactive,,,inactive,,,,,,inactive
O=C(OCCc1ccccc1)c1ccccc1,inactive,inactive,inactive,inactive,inactive,inactive,inactive,inactive,inactive,inactive,inactive,inactive,inactive,,,,inactive,inactive,inactive,inactive
O=C1c2ccccc2S(=O)(=O)N1CCCCN1CCN(c2ncccn2)CC1,inactive,inactive,inactive,inactive,inactive,inactive,inactive,inactive,inactive,inactive,,,inactive,,,,,,,inactive
